This passage reports outcome and AC50 results from PubChem BioAssay (EPA / NIEHS).

SMILES strings stand for the structures. The source holds several records for some structures; these can differ, active in one and inactive in another. Calls of active or inactive are those of the source. The calls were made as follows: active = hit-call score of the fitted dose curve at least 0.9, where 1 is the maximum; inactive = score below 0.9.

This test can be described thus: ATG_EGR_CIS: Attagene CIS-FACTORIAL HepG2 Assay for human Early Growth Response 1 (EGR1) (AID 2282938). The following applies: HepG2 Attagene CIS-FACTORIAL EGR reporter mRNA; actives raise or lower the signal. The procedure:
ATG_CIS is a cell-based, multiplexed-readout assay that uses HepG2, a human liver cell line, with measurements taken at 24 hours after chemical dosing in a 24-well plate.ATG_EGR_CIS is one of 52 assay component(s) measured or calculated from the ATG_CIS assay. It is designed to make measurements of mRNA induction, a form of inducible reporter, as detected with fluorescence intensity signals by Reverse transcription polymerase chain reaction (RT-PCR) and Capillary electrophoresis technology.Data from the assay component ATG_EGR_CIS was analyzed into 1 assay endpoint. This assay endpoint, ATG_EGR_CIS, was analyzed with bidirectional fitting relative to DMSO as the negative control and baseline of activity. Using a type of inducible reporter, measures of mRNA for gain or loss-of-signal activity can be used to understand the reporter gene at the transcription factor-level as they relate to the gene EGR1. Furthermore, this assay endpoint can be referred to as a primary readout, because this assay has produced multiple assay endpoints where this one serves a reporter gene function. To generalize the intended target to other relatable targets, this assay endpoint is annotated to the dna binding intended target family, where the subfamily is zinc finger.
Human liver HepG2 cells are transiently transfected with multiple reporter transcription units (MRTUs) in 6-well plates using FuGene 6 reagent (Roche; 3 ml FuGene/1 mg DNA). The MRTU constructs are regulated by a cis-regulating element (promoter). […] A major difference between the CIS and TRANS system is that in CIS activities of endogenous TFs are measured, whereas the TRANS assay evaluates changes in activities of exogenous, chimeric NR-Gal4 proteins. […] At the end of 24 hour incubation, total RNA was isolated using TriZol reagent (Invitrogen). The isolated RNA is then reverse-transcribed using oligo(dT) primer and Mo-MLV reverse transcriptase (Invitrogen) with DNAse I (Ambion) treatment for 30 min. The one-tenth of the produced cDNA was amplified by PCR using Taq DNA polymerase (Invitrogen) and two reporter sequence-specific primers. The PCR products were fluorescently labeled by primer extension with 6-arboxyfluorescein (6-FAM) 5'-labeled reporter sequence-specific primer (2 min at 95 C, 20 s at 68 C and 10 min at 72 C) and these products were digested with 5U of HpaI (New England Biolabs) for 2h at 37 C. The fragments were purified using Qiaquick PCR columns (Qiagen), analyzed on an ABI 3130xL genetic analyzer (Applied Biosystems) with peak positions identified by using a set of X-rhodamine (ROX)-labeled MapMarker1000 molecular weight standards (BioVentures). The raw capillary electrophoresis data was processed using Attagraph software (Attagene).
For `COP(=S)(OC)Oc1cc(Cl)c(Cl)cc1Cl`, the molecule was classed as inactive.
Same read-out and setting: the entry for `O=C(Cc1ccccc1)c1ccccc1` is “inactive”.
Turning to `CCCCP(CCCC)CCCC`, the call was inactive.
Turning to `OCc1ccco1`, the outcome was inactive.
In the case of `O=P(O)(O)CN(CP(=O)(O)O)CP(=O)(O)O`, the result was inactive.
Same read-out and setting: to `CC(C)CCCCCCOC(=O)c1ccccc1C(=O)OCCCCCCC(C)C` belongs “inactive”.
With `C[C@H]1CCCC(=O)CCC/C=C/c2cc(O)cc(O)c2C(=O)O1`, the AC50 was 10.2 µM (active).
Turning to `O=[N+]([O-])c1ccc(O)c([N+](=O)[O-])c1`, the result was inactive.
Regarding `CC(C)(c1ccc(OCC2CO2)cc1)c1ccc(OCC2CO2)cc1` (stereo not given), the AC50 was 33.4 µM (active).
Regarding `CC(C#N)CCC#N` (stereo not given), the call was inactive.
The same measure, in the same setting: the entry for `CNC(=O)O/N=C/C(C)(C)S(C)=O` (stereo not given) is “inactive”.
Consider `CC(C)(C)c1cc(O)ccc1O`, for which the AC50 was 120 µM (active).
Consider `ClCC(Cl)CCl`, for which the molecule was called inactive.
On the same count and under the same terms, to `C=CCc1ccc(OC)cc1` belongs “inactive”.
Consider `O=C1C2(Cl)C3(Cl)C4(Cl)C(Cl)(Cl)C5(Cl)C3(Cl)C1(Cl)C5(Cl)C24Cl` (stereo not given), for which the AC50 was 8.48 µM (active) and the result was inactive.
For `[O-][Cl+2]([O-])O`, the molecule was called inactive.
On the same count and under the same terms, to `ClCc1ccccn1` belongs “inactive”; to `Nc1ncc([N+](=O)[O-])s1`, “inactive”.
As to `O=C(OC1CCCCC1)c1ccccc1C(=O)OC1CCCCC1`, the AC50 was 25.1 µM (active).
For the molecule `O=S(=O)(c1ccc(Cl)cc1)c1ccc(Cl)cc1`, the outcome was inactive.
For `CCNc1nc(NC(C)(C)C)nc(SC)n1`, the molecule was classed as inactive.
As to `C=C(C)C#N`, the call was inactive.
Regarding `COP(=O)(OC)O/C(=C\Cl)c1cc(Cl)c(Cl)cc1Cl`, the AC50 is 37 µM (active).
Turning to `C=CC(=O)OCCCCCC(C)C`, the molecule was classed as inactive.
`C[C@@H](Oc1ccc(Cl)cc1Cl)C(=O)O`: the molecule was classed as inactive.
Same read-out and setting: to `CNC` belongs “inactive”; to `C=C(C)C(=O)[O][Sn]([CH2]CCC)([CH2]CCC)[CH2]CCC`, “inactive”.
For the molecule `O=C(Cl)c1ccc(Cl)cc1`, the molecule was classed as inactive.
On to `C(=NC1CCCCC1)=NC1CCCCC1`, for which the AC50 is 3.17 µM (active).
The same measure, in the same setting: the figure for `ClCc1cccnc1` is 58.6 µM (active).
For `CCC(C)(C)c1ccc(O)c(C(C)(C)CC)c1`, the call was inactive.
Regarding `c1ccc(N=NNc2ccccc2)cc1`, the AC50 is 83.5 µM (active).
Consider `O=[N+]([O-])c1c(Cl)c(Cl)cc(Cl)c1Cl`, for which the call was inactive.
On to `C[C@]12CCC(=O)C[C@@H]1CC[C@@H]1[C@@H]2CC[C@]2(C)[C@@H](O)CC[C@@H]12`, for which the outcome was inactive.
As for `OCC(O)CCl` (stereo not given), the call was inactive.
With `ClC(Cl)=C(Cl)C(Cl)=C(Cl)Cl`, the AC50 is 131 µM (active).
As for `O=C(c1ccccc1)C(Cl)Cl`, the AC50 was 26.6 µM (active).
For the molecule `CC(=[OH+])/C=C(/C)[O-].CC(=[OH+])/C=C(/C)[O-].CC(=[OH+])/C=C(/C)[O-].[Al]`, the molecule was called inactive.
In the case of `CC(C)(C)CC(C)(C)c1ccc(O)cc1`, the call was inactive.

The AC50 is the concentration at which the activity in the assay is half-maximal.
